FBW7 act – activators of human E3 ligase FBW7; Q969H0; AlphaScreen FBW7–phospho-cyclin E peptide binding, activator screen; normalized activity (activation), % at 26.1 µM; 650,000 tested, 0.13% active; in the data active = normalized activity above about 1.9%;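 note: purified mutant Fbw7 with reduced substrate affinity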
TEAD-YAP block – TEAD-YAP interaction inhibition; HEK-TIYL cells, TEAD-Gal4/YAP UAS-luciferase luminescence; inhibition, % at 9.12 µM; 640,000 tested, 1.4% active; AID 1259422; in the data active = inhibition above about 32%;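 note: 0% = median of test compound wells and 100% = reference inhibitor wells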
MITF inh – blocks human microphthalmia-associated transcription factor. inhibition, % at 2.6 µM. O75030. 650,000 tested, 0.91% active. AlphaScreen MITF homodimerization, bead proximity signal; in the data active = inhibition above about 50%;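 note: 0% = vehicle wells with protein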
Target sequence (O75030 whole entry, looked up): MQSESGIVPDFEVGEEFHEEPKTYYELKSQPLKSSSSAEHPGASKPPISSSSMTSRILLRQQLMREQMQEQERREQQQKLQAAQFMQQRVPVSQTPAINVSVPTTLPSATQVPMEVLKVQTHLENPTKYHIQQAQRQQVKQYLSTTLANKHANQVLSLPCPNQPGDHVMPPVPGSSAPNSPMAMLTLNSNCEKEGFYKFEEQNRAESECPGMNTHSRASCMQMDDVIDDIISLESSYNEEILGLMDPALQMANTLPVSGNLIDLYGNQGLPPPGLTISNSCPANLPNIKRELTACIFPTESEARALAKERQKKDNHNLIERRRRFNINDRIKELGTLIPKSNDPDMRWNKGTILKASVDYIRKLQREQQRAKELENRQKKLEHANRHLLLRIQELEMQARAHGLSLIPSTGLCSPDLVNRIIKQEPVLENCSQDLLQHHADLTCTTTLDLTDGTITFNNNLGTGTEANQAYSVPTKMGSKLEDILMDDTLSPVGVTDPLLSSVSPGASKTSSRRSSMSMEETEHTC
GPR151 ag – activators of human GPR151 | PathHunter beta-arrestin GPR151 cells, luminescence | activation, % at 11.2 µM | 650,000 tested, 1% active | AID 1508602; in the data active = activation above about 4.9%;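 note: 0% = median of compound wells and 100% = cells with positive control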
Numbers without * were called inactive. Only some compounds are listed: those with a hit (about 3.5% of all), similar ones and a draw of the others.

SMILES | FBW7 act | TEAD-YAP block | MITF inh | GPR151 ag
FC(F)(F)c1cccc(CNc2ccnc(NCCN3CCOCC3)n2)c1 | 0 | 24 | 6 | 2
Cc1cccc(OS(=O)(=O)c2cn(C)c(=O)n(C)c2=O)c1 | 3.6* | -1 | 3 | -1
COc1ccccc1/C=C/c1nn2c(-c3ccccc3OC)nnc2s1 | 0 | 54* | -3 | 2
COc1ccc(C(=O)Oc2ccc(NC(=O)Cc3nn(C)c(=O)c4ccccc34)cc2)cc1 | 0 | -4 | -7 | 0
Cc1ccc(NC(=O)CN(C)S(=O)(=O)c2ccc(Br)cc2)cc1C | 0 | -2 | -13 | 1
Cc1cccc(N(CC(=O)Nc2c(C)cccc2C(C)C)S(C)(=O)=O)c1 | 0 | -1 | 11 | 2
COc1ccc(-c2nnc(SCC(=O)NCc3cccs3)nc2-c2ccc(OC)c(OC)c2)cc1OC | 0 | 56* | 3 | 3
COc1ccc(C(=O)NCc2ccccc2)cc1I | 0 | -6 | -3 | 0
COc1ccc(CCn2c(SCC(=O)N3CCN(c4ccccc4OC)CC3)nc3ccsc3c2=O)cc1OC | 0 | 51* | 7 | -1
CC(C)n1cnc2c(NCc3nc4ccccc4[nH]3)nc(Nc3ccccc3)nc21 | 0 | 64* | -5 | -1
COc1cc(Nc2nc(Nc3ncccn3)nc3c2ncn3-c2ccsc2)cc(OC)c1OC | 0 | 10 | 3 | 2
Cc1ccc(C2=NN3C(C2)c2cc(Cl)ccc2OC3c2cccc(Cl)c2)o1 (stereo unspecified) | 1 | 0 | 17 | -2
O=C1C2C3C=CC(C3)C2C(=O)N1CCC(=O)N1c2ccccc2Sc2ccccc21 (stereo unspecified) | 0 | 8 | 18 | 0
COc1ccc(Cl)cc1C(=O)N1CCN(c2ccccc2)CC1 | 0 | 50* | 0 | -1
O=C(Nc1cccc(C(F)(F)F)c1)c1nn2c(C(F)(F)F)cc(-c3ccccc3)nc2c1Cl | 0 | -6 | 16 | 0
CN(C)c1ccc(-c2nc3ccccc3n2C)cc1 | 0 | 93* | 28 | -8
O=C(Nc1ccc(F)cc1)c1ccc2c(c1)OCCO2 | 0 | 59* | -1 | -7
CCCNc1cc(-c2csc3ccccc23)nc(N)n1 | 0 | 5 | 3 | 0
COc1ccc(C2C(C#N)=C(N)N(c3ccc(C)cc3)C3=C2C(=O)CC(C)(C)C3)cc1OC (stereo unspecified) | 0 | 54* | 0 | -1
O=C(c1ccccc1)N1CCN(c2nccnc2NS(=O)(=O)c2ccc(F)cc2)CC1 | 0 | -2 | 1 | 0
COc1cc(C(=O)N2c3ccccc3-c3c(ssc3=S)C2(C)C)cc(OC)c1OC | 0 | 61* | 31 | 2
O=C(O)CCC(=O)N(Cc1cccnc1)Cc1cccc(F)c1 | 0 | 49* | 8 | 0
O=C(CNS(=O)(=O)c1ccc(Br)cc1)Nc1cccc(F)c1 | 0 | -1 | 12 | 1
COc1ccc(NC(=O)c2ccc(C)cc2Cl)cc1 | 0 | 73* | 48 | -5
CC1(C)CC(OC(=O)CCN2CCCCC2)CC(C)(C)N1 | 0 | -5 | -4 | 2
SMILES | FBW7 act | TEAD-YAP block | MITF inh | GPR151 ag
CC(=O)N1CN(Cc2cccnc2)Cc2c1sc1c2CCCC1 | 0 | -4 | -5 | 0
CN(C)/C=C1/S/C(=N/S(=O)(=O)c2ccccc2)N(C2CCCCC2)C1=O | 2.5* | -7 | 3 | -1
CC1(C)Cc2nc3sc4c(N5CCNCC5)ncnc4c3cc2CS1 | 0 | 44* | 15 | -1
CCn1c(SCC(N)=O)nc2ccc(I)cc2c1=O | 0 | -4 | 8 | 0
COc1cc(NC(=O)c2cnc(N3CCc4ccccc4C3)s2)cc(OC)c1OC | 0 | 42* | -1 | -1
COc1cc(Nc2nc(NCCN3CCOCC3)nc3c2ncn3-c2ccsc2)cc(OC)c1OC | 0 | 6 | 2 | -1
Cc1ccc(-c2cccc3cnc(Nc4ccc(C(=O)NC5CC5)cc4)nc23)cn1 | 0 | 64* | -4 | -1
CCCN(CCC)CCCNC(=O)c1nn(-c2ccc(OC)cc2)c(=O)c2ccccc12 | 0 | 2 | 15 | -2
c1ccc(-c2ccccc2OCCCCN2CCNCC2)cc1 | -1 | -3 | 49 | -2
O=C(NCc1nc(NCCCc2ccccc2)c2ccccc2n1)c1ccoc1 | 0 | 8 | -1 | -1
COC1CC(NC(=O)c2cnc(N3CCN(c4ncccn4)CC3)c3ccccc23)CC(OC)C1OC (stereo unspecified) | 0 | 72* | -3 | 2
COc1ccc(C(=O)Nn2c(SCc3ccc(C)cc3)nc3ccccc3c2=O)cc1 | 0 | 38* | -3 | 2
CCOC(=O)c1cnc2c(OC)cccc2c1NC1CCCCCC1 | 0 | 66* | 3 | 3
CCC(=O)Nc1ccc(S(=O)(=O)Nc2nnc(CC)s2)cc1 | 0 | 8 | 8 | 0
CC(=O)c1cccc(NC(=O)COc2ccc(C)cc2Br)c1 | 0 | -41 | 5 | -1
CC(C)N(C)Cc1nnnn1CC(=O)N1CCN(C(=O)c2cccs2)CC1 | 0 | 3 | 3 | 0
CCCCOC(=O)CSC1=C(C#N)C(c2cccc(Cl)c2)CC(=O)N1 (stereo unspecified) | 0 | 45* | 11 | 0
Cc1[nH]ncc1-c1ccc(NC(=O)C2COc3ccc(F)cc3C2)c(N(C)CCN(C)C)c1 (stereo unspecified) | 0 | 0 | 6 | -1
CN(C)S(=O)(=O)c1ccc(C(=O)Nc2ccc(Cc3ccncc3)cc2)cc1 | 0 | 22 | -5 | 1
CCCN(CCC)C1=CC(=O)C(C)=C(C)C1=O | 0 | 0 | 39 | 0
O=C(COc1cccc2ccccc12)Nc1ccncc1 | 0 | 40* | 6 | 0
COc1ccc(-c2cc(Nc3ccc(Oc4ccccc4)cc3)nc(N)n2)cc1 | 0 | -2 | 8 | 5
Cc1cc(N2CCCC2)nc(Nc2ccc(NS(=O)(=O)c3ccc(F)cc3)cc2)n1 | 0 | 57* | 0 | 0
COc1cc(Nc2nc(NCCCN3CCCC3=O)c3ncn(-c4ccccc4)c3n2)cc(OC)c1OC | 0 | 49* | 9 | -1
O=C1CCCN1CCCNc1nc(Nc2ccc3ncccc3c2)nc2c1ncn2-c1ccsc1 | 0 | 52* | 11 | 0
SMILES | FBW7 act | TEAD-YAP block | MITF inh | GPR151 ag
Cc1ccc(-n2cc(-c3ccc(C(=O)N4CCCC4)cn3)cn2)cc1 | 1 | 5 | 6 | 0
CNC(=O)C(=O)c1c[nH]c2ccccc12 | 0 | 8 | -4 | 2
COc1ccc(C(=O)Nn2c(SCC(=O)c3ccc(Cl)cc3)nc3ccccc3c2=O)cc1 | 0 | 77* | -2 | 1
CCOC(=O)c1cc2cnccc2nc1-c1ccncc1 | 0 | -14 | 13 | -2
CCc1ccccc1NC(=S)N(CCN1CCCCCC1)Cc1cccs1 | 0 | 9 | 3 | -1
O=C(N/N=C/c1ccc(O)c(O)c1O)c1ccc(Cl)cc1Cl | 0 | 5 | 37 | -1
Cn1c2ccncc2c2cc([N+](=O)[O-])ccc21 | 0 | 76* | 14 | -2

Assay outcomes (PubChem)
